Measured values reported in PubChem BioAssay (NCATS).
Several values for one entry are separate records, joined by “and”; a condition that tells them apart may be missing. Equal entries are not always repeated. Results filed as inconclusive are left out. Entries that show only a call come without a potency. A structure can be active in one record and inactive in another. Activity calls are given as the source filed them. The call rests on the fitted dose curve; in most records, active means well fitted curve in the direction sought with a large enough effect; inconclusive means small, poorly fitted or top-dose-only effect, or another doubt; inactive means no such curve, though single readings can be large; an effect the other way counts as inactive or inconclusive.

Columns and labels:
[1] = molecular target: Cytochrome P450 3A7 (Homo sapiens) (UniProt P24462); assay: Cytochrome P450 family 3 subfamily A member 7 (CYP3A7) small molecule antagonists: luciferase biochemical qHTS assay (AID 1963596); further: nearly all actives have a fitted effect of over 40% in size
Cytochrome P450 3A7 (Homo sapiens), sequence (P24462 whole entry, looked up): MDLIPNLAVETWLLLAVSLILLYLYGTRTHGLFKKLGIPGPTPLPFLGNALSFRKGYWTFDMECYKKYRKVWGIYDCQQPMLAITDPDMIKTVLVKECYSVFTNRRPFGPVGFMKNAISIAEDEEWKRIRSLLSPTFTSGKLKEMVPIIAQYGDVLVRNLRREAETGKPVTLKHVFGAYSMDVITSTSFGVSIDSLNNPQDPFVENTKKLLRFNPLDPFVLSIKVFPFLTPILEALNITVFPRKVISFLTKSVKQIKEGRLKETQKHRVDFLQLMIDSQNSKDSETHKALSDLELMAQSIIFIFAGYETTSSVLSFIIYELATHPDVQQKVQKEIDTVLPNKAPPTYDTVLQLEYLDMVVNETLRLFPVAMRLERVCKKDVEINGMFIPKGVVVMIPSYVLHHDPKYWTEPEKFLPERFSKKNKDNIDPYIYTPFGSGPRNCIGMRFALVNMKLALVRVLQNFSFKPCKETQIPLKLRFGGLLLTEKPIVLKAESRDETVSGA
Outline: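 Compounds were screened in qHTS format for interference with CYP3A7 turnover of a proluciferin substrate. Reactions ran 1 h at room temperature after NADPH regeneration solution was added, then luciferin product was detected by luminescence.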

[2] = Viability qHTS for spleen associated tyrosine kinase inhibitor (SYKi) naive MV4-11 cells (AID 1963823); further: nearly all actives have a fitted effect of over 40% in size; further: potency means the concentration at half of the fitted maximal effect
Outline: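 qHTS, SYK inhibitor-naive MV4-11; 500 cells/well; 72 hr compound exposure, 37 C; CellTiter-Glo added, 10 min RT; luminescence read.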

[3] = Viability qHTS for spleen associated tyrosine kinase inhibitor (SYKi) drug resistant MV4-11 cells (AID 1963824); further: nearly all actives have a fitted effect of over 35% in size; further: potency means the concentration at half of the fitted maximal effect
Outline: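 SYK inhibitor-resistant MV4-11 AML cells, 500 per well, added to predispensed compounds and incubated 72 hr at 37 C, 5% CO2. Viability measured by CellTiter-Glo luminescence after 10 min at room temperature.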

[4] = Cellular viability qHTS for adrenocortical cancer (ACC) cell line SW-13 (AID 1963989); conditions: SW-13 ACC cells viability, CellTiter-Glo, 48 h; activity (max response): stronger effect = lower value; further: nearly all actives have a fitted effect of over 65% in size; further: potency means the concentration at half of the fitted maximal effect;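 on activity (max response): cells grown in serum-free medium with ITS supplement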
Outline: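 Compound titrations (up to 46 uM final, in DMSO) were applied to SW-13 cells for 48 h at 37C/5% CO2. Reading used CellTiter-Glo after 20 min at room temperature; fitted curves yielded IC50 and efficacy.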

[5] = Cellular viability qHTS for adrenocortical cancer (ACC) cell line NCI-H295R (AID 1963990); further: nearly all actives have a fitted effect of over 60% in size; further: potency means the concentration at half of the fitted maximal effect
Outline: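 Readout: CellTiter-Glo luminescence, 20 min RT. Exposure: 48 h, 37C/5% CO2. Cells: NCI-H295R, ITS-DMEM serum-free. Range: up to 46 uM. Analysis: 4PL fit, IC50 plus efficacy.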

SMILES	Potency [1]	Potency [2]	Potency [3]	activity (max response) [4]	Potency [5]	Potency [4]	activity change, negative = inhibition [1]	viability (% of control) [2]	viability, % of control [3]	activity change, negative = viability loss [5]
CN1C(=O)CC(C)(c2ccccc2)C1=O (stereo not given)	inactive	inactive	inactive	-10.7% (inactive)	inactive	–	–	–	–	–
CCOC(=O)c1ccccc1O	inactive	inactive	inactive	-1.17% (inactive)	inactive	–	–	–	–	–
NCC(=O)CCC(=O)O	inactive	inactive	inactive	16.5% (inactive)	inactive	–	–	–	–	–
CC(=O)N[C@@H](CS)C(=O)O	inactive	inactive	inactive	15.1% (inactive)	inactive	–	–	–	–	–
O=C(O)Cc1ccc(-c2ccccc2)cc1	inactive	inactive	inactive	3.26% (inactive)	inactive	–	–	–	–	–
CCOC(=O)[C@H](CCc1ccccc1)N[C@@H](C)C(=O)N1CCC[C@H]1C(=O)O	inactive	inactive	inactive	11.5% (inactive) and -12% (inactive)	inactive	–	–	–	–	–
O=C(O)c1cc(=O)c2ccccc2o1	inactive	inactive	inactive	-0.886% (inactive)	inactive	–	–	–	–	–
CC(=O)N(CC(O)CO)c1c(I)c(C(=O)NCCO)c(I)c(C(=O)NCC(O)CO)c1I (stereo not given)	inactive	inactive	inactive	7.39% (inactive)	inactive	–	–	–	–	–
CN1CCN(C2CCN(C(=O)Nc3cc(Oc4ccc(NC(=O)C5(C(=O)Nc6ccc(F)cc6)CC5)c(F)c4)ccn3)CC2)CC1	inactive	65.1 nM (active) and 93.4 nM (active)	116 nM (active) and 132 nM (active)	–	25.1 µM (active)	28.2 µM (active)	–	–	–	–
COc1ccc(C(=O)NCc2ccc(OCCN(C)C)cc2)cc1OC	inactive	inactive	inactive	1.66% (inactive)	inactive	–	–	–	–	–
CCC(C(=O)NC(=O)NC(C)=O)c1ccccc1 (stereo not given)	inactive	inactive	inactive	-1.46% (inactive)	inactive	–	–	–	–	–
CCN1CCCC1CN (stereo not given)	inactive	inactive	inactive	-2.8% (inactive)	inactive	–	–	–	–	–
O=C(O)c1ccccc1OP(=O)(O)O	inactive	inactive	inactive	16.4% (inactive)	inactive	–	–	–	–	–
N=C(N)N1CCc2ccccc2C1	–	–	–	-5.8% (inactive)	–	–	2.18% [at 4.83 µM] (inactive)	81.1% [at 4.97 µM] (inactive)	96.6% [at 4.97 µM] (inactive)	-6.61% [at 3.81 µM] (inactive)
O=c1[nH]c2ccccc2c(=O)n1CCCl	inactive	inactive	inactive	10.7% (inactive)	inactive	–	–	–	–	–
CCCCCCCCCCCCCCCCCCN(C)C	inactive	inactive	inactive	-1.14% (inactive)	inactive	–	–	–	–	–
OCC(O)CN1CCN(c2ccccc2)CC1 (stereo not given)	inactive	422 nM (active) and inactive	inactive	-5.47% (inactive)	inactive	–	–	–	–	–
OC[C@@H](O)[C@H](O)[C@H](O)[C@@H](O)CO	inactive	5.96 µM (active)	3.35 µM (active)	1.26% (inactive) and 9.11% (inactive)	inactive	–	–	–	–	–
CCCNC(C)C(=O)Nc1ccccc1C (stereo not given)	inactive	inactive	inactive	8.91% (inactive)	inactive	–	–	–	–	–
Nc1ccc(/C=C/c2ccc(N)cc2S(=O)(=O)O)c(S(=O)(=O)O)c1	–	–	–	11.4% (inactive)	–	–	6.59% [at 0.91 µM] (inactive)	106% [at 0.588 µM] (inactive)	94.1% [at 0.588 µM] (inactive)	-9.73% [at 0.587 µM] (inactive)
O=C1CC[C@H](C(=O)N2CCCCC2)N1	inactive	inactive	inactive	-2.75% (inactive)	inactive	–	–	–	–	–
Cc1c(F)c(N2CCNC(C)C2)cc2c1c(=O)c(C(=O)O)cn2C1CC1 (stereo not given)	inactive	inactive	inactive	-0.964% (inactive)	inactive	–	–	–	–	–
NCCCNCCSP(=O)(O)O	–	–	–	1.65% (inactive)	–	–	11.1% [at 11.5 µM] (inactive)	79.8% [at 9.25 µM] (inactive)	105% [at 9.25 µM] (inactive)	0.548% [at 9.17 µM] (inactive)
Cc1ccc2ccc(Cl)cc2n1	inactive	inactive	inactive	15.8% (inactive)	inactive	–	–	–	–	–
C=CC(=O)Nc1cccc(Nc2nc(Nc3ccc(N4CCN(C(C)=O)CC4)cc3OC)ncc2C(F)(F)F)c1	inactive	1.64 µM (active) and 1.05 µM (active)	1.84 µM (active) and 1.86 µM (active)	–	3.55 µM (active)	2.24 µM (active)	–	–	–	–
O=C(Nc1ccc(-c2ccnc(Nc3ccc(N4CCOCC4)cc3)n2)cc1)C1CCCN1 (stereo not given)	inactive	1.66 µM (active)	1.46 µM (active) and 2.35 µM (active)	-0.397% (inactive)	inactive	–	–	–	–	–
N#CCC(=O)NN	inactive	inactive	inactive	8.55% (inactive)	inactive	–	–	–	–	–
CC(C)c1c2cc(-c3ccnc(NC4CCC(NC5CCOCC5)CC4)n3)ccc2nn1C (stereo not given)	inactive	130 nM (active) and 105 nM (active)	116 nM (active) and 83.3 nM (active)	–	0.447 µM (active)	0.282 µM (active)	–	–	–	–
CN1CCN(CC(=O)N2c3ccccc3C(=O)Nc3cccnc32)CC1	–	–	–	-3% (inactive)	–	–	12.3% [at 4.83 µM] (inactive)	98.6% [at 4.97 µM] (inactive)	96.6% [at 4.97 µM] (inactive)	-2.51% [at 3.81 µM] (inactive)
